Key:
Assay type in all cases: functional
[1] = target: Solute carrier family 2, facilitated glucose transporter member 1 (Homo sapiens) (UniProt P11166); assay: ST_JUDE_LEISH: Cytotoxicity at 2uM final concentration against transgenic Leishmania Mexicana promastigotes LmGLUT1 that are glucose transport deficient and complemented with the human glucose transporter GLUT1. Activity is measured by DNA content using SYBR green in vitro
[2] = target: Hexose transporter 1 (Plasmodium falciparum) (UniProt O97467); assay: ST_JUDE_LEISH: Cytotoxicity at 2uM final concentration against transgenic Leishmania Mexicana promastigotes LmPfHT that are glucose transport deficient and complemented with the Plasmodium falciparum hexose transporter. Activity is measured by DNA content using SYBR green in vitro
[3] = target: Glucose transporter (Leishmania mexicana) (UniProt O61059); assay: ST_JUDE_LEISH: Cytotoxicity at 2uM final concentration against transgenic Leishmania Mexicana promastigotes LmGT2 that are glucose transport deficient and complemented with the L. Mexicana glucose transporter 2. Activity is measured by DNA content using SYBR green in vitro

Chain of Solute carrier family 2, facilitated glucose transporter member 1 (Homo sapiens) (P11166 whole entry): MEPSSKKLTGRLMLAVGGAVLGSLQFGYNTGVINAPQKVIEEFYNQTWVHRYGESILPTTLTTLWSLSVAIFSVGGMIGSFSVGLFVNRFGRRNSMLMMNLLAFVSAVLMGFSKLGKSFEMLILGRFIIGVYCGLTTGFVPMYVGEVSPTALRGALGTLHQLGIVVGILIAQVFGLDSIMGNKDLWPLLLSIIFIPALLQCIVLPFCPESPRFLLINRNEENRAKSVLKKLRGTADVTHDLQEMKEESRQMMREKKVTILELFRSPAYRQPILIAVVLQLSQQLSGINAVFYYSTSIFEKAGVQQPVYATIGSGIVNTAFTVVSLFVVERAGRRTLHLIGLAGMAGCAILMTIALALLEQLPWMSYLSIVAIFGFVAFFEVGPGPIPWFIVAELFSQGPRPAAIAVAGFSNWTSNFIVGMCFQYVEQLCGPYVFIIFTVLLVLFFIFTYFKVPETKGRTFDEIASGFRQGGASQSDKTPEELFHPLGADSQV

Compound | inhibition [1] | inhibition [2] | inhibition [3]
CC(C)COc1ccc(Cl)cc1Cc1ccc(-c2nc3c(F)cccc3[nH]2)o1 | 0.36% | 0.7% | 2.89%
O=C(Nc1cccc(-c2nn3ccccc3c2-c2ccnc(Nc3cccc(N4CCCC4=O)c3)n2)c1)c1cc(F)ccc1F | 2.51% | 3.22% | 1.96%
COc1cccc(OC)c1C(=O)Nc1cccc(-c2nn3ccccc3c2-c2ccnc(Nc3cccc(F)c3)n2)c1 | 6.78% | 9.03% | 4.91%
CN(C)c1ccc2c(c1)Sc1cc(N(C)C)ccc1N2C(=O)c1cccc(C(=O)O)c1 | -1.08% | -0.19% | 7.43%
Cc1cc(NCCC(=O)Nc2ccccc2)nc(NCCc2ccc(F)cc2)n1 | 3.19% | 3.34% | 1.6%
Cc1nc(NCc2ccccc2)cc(Nc2cc(NCc3ccccc3)nc(C)n2)n1 | 4.26% | 3.76% | 1.98%
CC1CN(c2cnn(Cc3ccc(NC(=O)Nc4ccc(F)cc4[N+](=O)[O-])cc3)c(=O)c2Cl)CC(C)N1 (stereo unspecified) | 2.34% | 1.28% | 2.58%
Cc1n[nH]c2cc(Nc3nccc(Nc4ccc(Oc5ccccc5)cc4)n3)ccc12 | 11.3% | 7.61% | 6.15%
Cc1ccc(C)c(NC(=O)CC2C(=O)N(c3ccccc3)C(=S)N2Cc2ccco2)c1 (stereo unspecified) | 4.9% | 5.73% | 5.93%
Oc1ccc(-c2nc3c4cc(I)ccc4c4ccc(I)cc4c3[nH]2)cc1 | 2.27% | -1.87% | -2.11%
CCCCCCn1c(Sc2ccc(C#N)c([N+](=O)[O-])c2)nnc1-c1cccs1 | 5.52% | 6.91% | -0.09%
CCCc1cc(C(=O)N[C@@H](Cc2ccccc2)[C@H](O)CNC(C)(C)c2cccc(OC)c2)c(F)c(N2CCCC2=O)c1 | 9.67% | 7.94% | 9.99%
